From PubChem
S-ASM inh: blocks human secretory acid sphingomyelinase; Potency, µM (series often up to 57.5 µM), hits mostly inhibitors; 340,000 tested, 0.006% active; placental ASM, HMU-PC fluorogenic substrate, 60 min; P17405
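Fluorescence read-out (Ex 386 nm, Em 447 nm) after stopping the reaction at pH 10. Enzyme: ASM from human placenta; substrate HMU-PC0, 9 uM final; 60 min, 37 °C. Compound preincubation 10 min, ambient temperature.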
USP2a block: inhibitors of human ubiquitin-specific protease USP2a; USP2 core, Ub-CHOP2 coupled fluorogenic reporter, 485/531; Potency, µM (titrated, usually from 38.3 µM), actives largely listed as inhibitors; 330,000 tested, 0.01% active; O75604; AID 463254
Target sequence (O75604 whole entry, looked up): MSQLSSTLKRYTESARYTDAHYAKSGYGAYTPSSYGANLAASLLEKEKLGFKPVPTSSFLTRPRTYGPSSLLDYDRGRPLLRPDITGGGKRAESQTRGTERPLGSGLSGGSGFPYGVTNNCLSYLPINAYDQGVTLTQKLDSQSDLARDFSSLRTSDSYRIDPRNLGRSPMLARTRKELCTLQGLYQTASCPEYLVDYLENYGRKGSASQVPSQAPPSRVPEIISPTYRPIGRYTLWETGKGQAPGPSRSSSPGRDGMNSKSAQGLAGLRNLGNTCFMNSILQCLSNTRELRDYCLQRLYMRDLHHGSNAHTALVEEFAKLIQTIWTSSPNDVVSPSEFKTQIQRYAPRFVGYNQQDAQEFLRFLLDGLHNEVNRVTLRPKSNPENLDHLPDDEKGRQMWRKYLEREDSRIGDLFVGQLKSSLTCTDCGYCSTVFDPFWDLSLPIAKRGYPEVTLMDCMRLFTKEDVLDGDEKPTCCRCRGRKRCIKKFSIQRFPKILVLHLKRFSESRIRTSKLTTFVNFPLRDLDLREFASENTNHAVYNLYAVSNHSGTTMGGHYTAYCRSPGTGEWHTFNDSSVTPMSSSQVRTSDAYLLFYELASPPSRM
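Deubiquitinase activity read as fluorescence (485/531 nm) after Ub-CHOP2 cleavage activates the enterokinase reporter on its substrate; USP2 core 10nM, Ub-CHOP2 and substrate 25nM each, 30min compound preincubation then 60min RT; data normalized to NEM, curves fitted.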
CCT modulator: cytosolic chaperonin activity modulation. purified chaperonin ATPase assay, HTRF ADP detection, 30 min. activity change, % (no concentration beside the values), hits read low. 360,000 tested, 0.3% active. AID 651819; in the data active means activity change below about -30%
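ATPase activity: ADP formed was measured by HTRF Transcreener (665/615 nm ratio) after 30 min at 37 deg C with 10 uM ATP. Compounds screened at one 76 uM concentration against 40 or 20 nM TRiC in Tris pH 7.4/KCl/MgCl2/DTT buffer.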
Mm-Cpn inhibitor: blocks the Methanococcus maripaludis chaperonin Mm-Cpn; purified Mm-Cpn ATPase, ADP Transcreener TR-FRET; Potency, µM (titrated, usually from 76.9 µM), hits mostly inhibitors; 330,000 tested, 0.031% active; AID 504842; further: nearly all actives have a fitted effect of over 80% in size
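Compound-treated chaperonin, 25 nM final, turns over 10 uM ATP at 37°C for 30 min following a 10 min preincubation; ADP generated competes with ADP-d2 for Eu-cryptate antibody, lowering FRET.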
Numbers stand for hits; - = inactive; ? = inconclusive; . = not tested or not shown. Most compounds without a hit are left out; they make up all but 0.3% or so of the library. Unless noted, the call rests on the fitted dose curve; in most records, active means well fitted curve in the direction sought with a large enough effect; inconclusive means small, poorly fitted or top-dose-only effect, or another doubt; inactive means no such curve, though single readings can be large; an effect the other way counts as inactive or inconclusive.

SMILES | S-ASM inh | USP2a block | CCT modulator | Mm-Cpn inhibitor
CCC(=O)N1CCN=C1SCc1ccccc1Cl | - | - | -63 | -
COc1ccc(CC(=O)N(C)CC(=O)Nc2ccccc2SC)cc1 | - | - | -46 | -
Brc1ccc2nc(-c3ccncc3)c(NC3CCCC3)n2c1 | - | - | -36 | -
CS(=O)(=O)N1N=C(c2ccc3nccnc3c2)CC1c1ccccc1 (stereo unspecified) | - | - | -88.4 | ?
N#Cc1ccc(CSc2ccccn2)c(Cl)c1 | - | - | - | -
Clc1cccc(N2CCN(CCCN3CCN(c4ccccc4)CC3)CC2)c1 | - | . | - | .
Cc1cccc(C(O)C(O)c2cccc(C)n2)n1 (stereo unspecified) | - | . | -85 | .
COc1ccc(/C=C/c2ccncc2)cc1 | - | - | -52 | -
CC1(C)C2CCC1(C)C(OCCNCCOC(=O)Nc1ccccc1)C2 (stereo unspecified) | - | - | -40 | -
CCn1nccc1C(=O)Nc1ccccc1OC | - | - | - | -
COC(=O)c1cccc(CSc2nc(-c3ccccc3)c(C#N)c(=O)[nH]2)c1 | - | - | - | -
CC1=C(C(=O)Nc2ccccc2)C(c2ccc(Cl)cc2)n2c(s/c(=C/c3cccc(OCC(=O)O)c3)c2=O)=N1 (stereo unspecified) | 25µM | - | - | -
CCC(C)NC(=O)CSc1nc2cc3c(cc2c(=O)n1Cc1ccco1)OCO3 (stereo unspecified) | - | - | - | -
O=C(NCc1ccccc1)c1c[nH]c2ccccc2c1=O | - | - | - | -
COc1ccc(OCC(=O)Nc2cccc(OC)c2)cc1 | - | - | - | -
CN(C)c1ccc(/C=C/c2ccncc2)cc1 | - | - | - | -
COc1ccc(NC(=O)/C(N=Nc2ccc(Cl)c(S(=O)(=O)Nc3ccc(Cl)cc3)c2)=C(\C)O)cc1 | - | - | -48 | -
O=C(NNc1ccc(Cl)cc1)C1CCC1 | - | - | -36.0 | -
CCCCC1S/C(=N/N=C/c2ccco2)NC1=O (stereo unspecified) | - | - | -42 | -
COc1cccc(NC(=O)CN(C)C(=O)c2cc(C)oc2C)c1 | - | - | -30.5 | -
COc1cc(/C=C/C(=O)OCC(=O)Nc2ccc(NC(C)=O)cc2)cc(S(=O)(=O)N2CCc3ccccc32)c1OC | - | - | -45 | -
Nc1nc(CCl)nc(Nc2ccc3ccccc3c2)n1 | - | - | - | -
CCOc1ccc(OCCC(=O)NNC(=O)c2nn(C)c(=O)c3ccccc23)cc1 | - | - | - | -
COc1nccnc1NS(=O)(=O)c1ccc(NC(=O)c2ccccc2Br)cc1 | - | - | - | -
CCOc1ccc(C2C(C(=O)Nc3ccccc3)=C(C)N=c3s/c(=C/c4cccc(OCC(=O)O)c4)c(=O)n32)cc1 (stereo unspecified) | ? | - | - | -
SMILES | S-ASM inh | USP2a block | CCT modulator | Mm-Cpn inhibitor
Cc1cc(C(=O)CSc2cccc[n+]2[O-])c(C)n1-c1ccccc1 | - | - | -38 | -
O=C(Nc1ccc(Br)c(Br)c1)C1CCCO1 (stereo unspecified) | - | . | - | .
CCc1ccc(/C=C2/C(=O)N(CC)C(=S)N2C)s1 | - | - | - | -
CCOC(=O)C(=CNc1ccc(C)cc1C)C(=O)OCC | - | - | - | -
COc1ccccc1-c1sc2cc3c(cc2c1-c1ccc2c(c1)OCO2)OCO3 | - | - | - | 18µM
O=c1[nH]ncc2c3ccccc3n(Cc3ccc(F)cc3)c12 | - | - | - | -
Cc1onc(-c2ccccc2)c1C(=O)Nc1ccccc1N1CCOCC1 | - | - | - | -
Cc1csc2sc(-c3ccnc(SCC(=O)NCc4ccccc4)n3)c(C)c12 | - | - | - | -
O=S(=O)(NCc1ccc(Cl)cc1)NCc1ccccc1F | - | - | - | -
C#CCn1c(=NC(=O)c2cc(Cl)sc2Cl)sc2cc(S(N)(=O)=O)ccc21 | - | - | - | 50µM
COc1cc(NC(=O)c2ccco2)c(OC)cc1NC(=O)Nc1cccc(Cl)c1 | - | - | - | -
C[C@H](O)[C@@H]1CN2CCc3c([nH]c4ccccc34)[C@@H]2C[C@@H]1N(C)C(=S)Nc1ccc(C#N)cc1 | . | . | - | .
C/C(=N/NC(=O)c1ccc(C(C)(C)C)cc1)c1ccccn1 | - | . | - | .
Cn1c(=O)oc2cc(S(=O)(=O)CCC(=O)NCCc3ccccc3)ccc21 | - | - | -65 | -
